Assay outcomes: PubChem, several laboratories
Mdm2 MdmX PPI = inhibitors of human Mdm2-MdmX association, primary screen, cell-based, luminescence, split luciferase, SaOS-2, uHTS | Protein Mdm4 (Homo sapiens) + E3 ubiquitin-protein ligase Mdm2 (Homo sapiens), … | 3% of 330,000 active | inhibition, % at 8 µM | SaOS-2 split-luciferase Mdm2/MdmX complementation;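 active = inhibition of at least 50% at 8 µM in the primary screen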
Calb FLC = C. albicans growth inhibition with fluconazole, primary screen, CaCi-2 strain, Alamar Blue fluorescence; C. albicans CaCi-2 (fluconazole-resistant clinical isolate) + fluconazole, 48 h; growth inhibition, % (concentration not given with the values); 0.57% of 300,000 active; AID 1979, 2009;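 active = growth inhibition above about 58% in most replicates, limit read from the data, passing the limit was not always enough; inconclusive = exactly half the replicates above a set limit; inactive = most replicates below a set limit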;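 note: all wells also contain fluconazole at 8 µg/ml as a sub-toxic cotreatment; 0% = median of DMSO wells and 100% = median of geldanamycin control wells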
Beta apoptosis = inhibitors of cytokine-induced beta cell apoptosis, primary screen, luminescence; AID 435005, 2010; INS-1E cytokine-induced death, ATP luminescence, 48 h; percent of positive-control rescue, neutral wells zero; protection from apoptosis, % (test concentration not listed); 0.8% of 300,000 active;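 active = Every replicate reaches about 75%, or at least half do and their mean reaches it too, limit read from the data; inconclusive = At least half of replicates reach the limit but their mean does not; inactive = Under half of replicates reach the limit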;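 note: 0% = cytokine-treated negative control wells and 100% = positive control rescue; higher means more ATP so stronger rescue from cytokine killing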
PP5 inh = PP5 phosphatase inhibitors, primary screen, biochemical, fluorescence; Serine/threonine-protein phosphatase 5 (Homo sapiens), P53041; purified PP5c, OMFP substrate fluorescence; inhibition, % at 6.7 µM; 0.18% of 320,000 active; AID 1987, 2009;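 active = inhibition above the campaign's mean inhibition across all tested compounds plus 3 SD, cut at about 9.5% in these data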;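 note: 0% = DMSO only and 100% = 100 µM cantharidin control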
PP1 counter = PP1-alpha phosphatase inhibitors, primary screen, counter-screen for PP5 inhibitor project, biochemical, fluorescence, OMFP substrate, single point; Serine/threonine-protein phosphatase PP1-alpha catalytic subunit (Homo sapiens), P62136; purified PP1alpha; inhibition, % at 6.7 µM; 0.9% of 320,000 active; AID 2235, 2010;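 active = inhibition above the mean inhibition of all tested compounds plus 3 SD, computed separately for each screening campaign, cut at about 15% in these data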
Target sequence (P62136 whole entry, looked up): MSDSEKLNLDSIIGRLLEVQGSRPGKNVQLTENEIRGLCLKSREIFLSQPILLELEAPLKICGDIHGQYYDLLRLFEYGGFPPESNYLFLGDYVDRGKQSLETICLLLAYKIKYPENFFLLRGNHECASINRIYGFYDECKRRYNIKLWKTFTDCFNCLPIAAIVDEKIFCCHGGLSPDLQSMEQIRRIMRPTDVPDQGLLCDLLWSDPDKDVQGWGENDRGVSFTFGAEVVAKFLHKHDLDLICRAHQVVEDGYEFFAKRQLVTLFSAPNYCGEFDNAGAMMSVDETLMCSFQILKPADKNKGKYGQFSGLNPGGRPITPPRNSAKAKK
CSC inhib = cancer stem cell viability inhibitors, primary screen, luminescence. cancer stem cell-like cells viability. inhibition, % at 7.5 µM. 1.1% of 300,000 active; in the data active = inhibition above about 75%; inconclusive = no clear call, values can overlap the other calls; tested in HMLE shEcad cells
The depositor's hits bear a star; ? = inconclusive; . = not tested or not shown. Rows were chosen to be rich in hits. Some 4.9% of all compounds tested hit in one or more screens of this group.

SMILES	Mdm2 MdmX PPI	Calb FLC	Beta apoptosis	PP5 inh	PP1 counter	CSC inhib
NNC(=O)c1oc2nc(-c3cccs3)cc(-c3ccco3)c2c1N	15	18	21	0	8	9
N/N=C/C(=N\Nc1ccc(Cl)cc1)C(=O)c1ccncc1	-19	-1	-2	1	3	76*
Cc1cccc(C(=O)NNC(=S)NC(=O)c2cccs2)c1	20	102*	.	0	0	-5
O=C(Nc1ccc(Cl)cc1)Nc1ccc(Br)cn1	7	-5	1	-1	-2	-6
CCC(=O)NC(c1cc(Cl)c2ccccc2c1O)C1CC1 (configuration not stated)	-8	.	-4	3	-5	-10
Cc1cc2c(cc1C)N(C(=O)CSC1=NCCS1)C(C)(C)c1ssc(=S)c1-2	43	5	-4	1	7	.
CNc1oc(-c2ccc(Cl)cc2)nc1P(=O)(c1ccccc1)c1ccccc1	31	-7	1	2	0	120*
O=c1c(/C=N/OCc2ccc(Cl)cc2Cl)c[nH]n1-c1cccc(Cl)n1	13	-2	-2	-1	-3	94*
CCOc1cc2c(cc1OCC)CN(CC(=O)Nc1ccccc1C(=O)NC1CC1)CC2	12	.	-4	1	-3	.
O=C(Nc1cccc(-c2csc(Nc3cccc(C(F)(F)F)c3)n2)c1)c1ccccc1	43	4	16	5	-2	130*
C/C(=N/NC(=O)c1ccncc1)c1ccccc1	-14	4	.	3	-1	-8
O=C(Cc1ccc(Cl)cc1)NNC(=S)NC(=O)c1cccs1	31	109*	63	1	5	13
CCCc1cc(=O)[nH]c(SCC(=O)Nc2sc(C(N)=O)c(C)c2C(=O)OCCOC)n1	17	.	1	2	-1	94*
Nc1nnnn1/N=C/c1cccc(Oc2ccccc2)c1	26	78*	-14	4	-3	-13
COc1ccccc1C1CCN(Cc2cccc(C(=O)N3CCC(O)CC3)c2)CC1	-6	-13	3	-2	-2	-9
O=C1C(Cl)=C(NCCCO)C(=O)c2ccccc21	48	?	16	3	0	24
O=[N+]([O-])c1ccc(/C=N/n2c(CO)nc3ccccc32)s1	34	25	81*	3	-3	0
CC(C)(C)c1cc(C(=O)NNc2cc(C(F)(F)F)ccc2Cl)n(Cc2ccccc2)n1	29	-8	36	2	4	103*
CC(=O)c1cccc(NC(=O)C2C3C=CC(C3=C(c3ccccc3)c3ccccc3)C2C(=O)O)c1 (configuration not stated)	-5	16	0	-2	1	21
NS(=O)(=O)c1ccc(CCNC(=O)CNS(=O)(=O)c2cccc(Br)c2)cc1	-16	15	-9	1	-2	3
FC(F)(F)c1ccc(C2[C@H]3CN(Cc4cccnc4)[C@H](c4ccccc4)C34CC2(c2ccccc2)C4)cc1 (some centres not stated)	40	3	21	3	16*	32
Clc1ccc(/C=C/c2nc3ccccc3[nH]2)cc1	-77	-4	31	3	0	76*
CN(C(=O)CSc1n[nH]c(-c2cccs2)n1)C1CCS(=O)(=O)C1 (configuration not stated)	12	13	-5	-3	-3	-12
CCOc1ccccc1-n1nnnc1SC(C)C(=O)OC (configuration not stated)	14	-2	-7	0	-2	-4
CC(C)N1CCN(Cc2ccc(OCc3ccccc3)cc2)CC1CCO (configuration not stated)	21	1	7	0	-6	77*
SMILES	Mdm2 MdmX PPI	Calb FLC	Beta apoptosis	PP5 inh	PP1 counter	CSC inhib
Cc1cc2ncn(S(=O)(=O)c3ccc(S(=O)(=O)N4CCOCC4)cc3)c2cc1C	-9	-20	-4	0	0	-4
CCn1nc(C)cc1-c1nnc(SCC(=O)Nc2ccccc2)n1CCCOC	-4	3	-5	1	-4	-7
CC(=O)c1cc(C#N)c(N2CCCC2)nc1C	13	93*	-1	2	-3	.
O=C(CSC1=NCCS1)Nc1ccnc2ccccc12	3	-22	104*	3	8	9
Cc1ccc(C)c(/C=C/C(=O)c2ccccc(=O)c2O)c1	.	98*	49	2	14	92*
CS(=O)(=O)N(CC(=O)Nc1ccc(Br)cc1)C1CCCCC1	-3	14	0	4	-2	-18
CC(C)CCNc1nc(-c2ccco2)c2c(c1C#N)CCCC2	30	0	-6	2	-1	80*
COc1ccc(C(=O)CSc2nnc(CN3CCCC3)n2-c2ccc(F)cc2)c(OC)c1	-20	-15	1	-1	0	-8
COc1ccccc1C(CNC(=O)c1cccc(S(=O)(=O)Nc2ccc(C)cc2)c1)N(C)C (configuration not stated)	27	-5	0	1	-3	-14
COc1cccc(C2c3c(C)nn(-c4ccc([N+](=O)[O-])cc4)c3N=C3C(=O)Nc4ccccc4N32)c1 (configuration not stated)	41	45	25	1	3	12
CCOc1cc2c3c(c1)C(C)CC(C)(C)N3C(=O)C2=O (configuration not stated)	-10	2	-8	3	0	12
CC(C)=CCOc1ccc([C@@H]2COc3c(ccc4c3C=CC(C)(C)O4)C2)c(O)c1	47	0	42	1	1	102*
Cc1cc(-c2csc(NC(=O)c3ccc(=O)n(C)n3)n2)c(C)n1CC1CCCO1 (configuration not stated)	-2	8	2	4	16*	2
O=C(Nc1ccc(OC(F)F)c(Cl)c1)Nc1ccc2c(c1)OCO2	40	-17	9	7	4	98*
Cc1ccccc1OCCSc1nc2ncnc(N)c2[nH]1	6	32	-7	2	0	8
COC(=O)/C(=C\c1ccc([N+](=O)[O-])o1)NC(=O)c1ccccc1	18	102*	-10	-1	-4	-12
NC(=S)N/N=C/c1ccc(C23CC4CC(CC(C4)C2)C3)cc1	46	-2	77*	4	6	113*
O=c1c(Cl)c(NCc2ccccc2Cl)cnn1C12CC3CC(CC(C3)C1)C2	24	59	13	3	9	95*
CCn1c(C)nc2cc(C(=O)N/N=C/c3ccc(O)c(O)c3O)ccc21	.	76*	.	.	.	.
Cc1ccccc1C(C(=O)NCc1ccco1)N(CC1CCCO1)C(=O)Cn1nnc2ccccc21 (configuration not stated)	1	-2	-5	2	0	-15
